AmpC no deterg: blocks E. coli AmpC beta-lactamase in detergent-free assay; P00811; AmpC nitrocefin hydrolysis, absorbance 480 nm, 0.0001% Triton; Potency, µM (series often up to 57.1 µM), inactives show at the top dose activity change, negative = inhibition, hits mostly inhibitors; actives 0.52% (n = 330,000);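 also: plate controls were no compound for no effect and no enzyme for full effect; nearly all actives have a fitted effect of over 20% in size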
Target sequence (P00811 whole entry, looked up): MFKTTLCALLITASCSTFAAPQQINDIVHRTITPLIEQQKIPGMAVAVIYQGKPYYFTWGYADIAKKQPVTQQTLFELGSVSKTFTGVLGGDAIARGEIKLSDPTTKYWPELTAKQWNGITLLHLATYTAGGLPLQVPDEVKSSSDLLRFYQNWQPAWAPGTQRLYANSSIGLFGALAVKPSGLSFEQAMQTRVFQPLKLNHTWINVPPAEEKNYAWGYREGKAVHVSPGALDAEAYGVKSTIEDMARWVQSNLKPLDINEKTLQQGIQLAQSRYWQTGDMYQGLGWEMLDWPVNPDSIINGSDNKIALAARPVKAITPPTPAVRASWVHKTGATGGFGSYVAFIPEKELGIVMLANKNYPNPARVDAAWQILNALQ
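AmpC (5.3 nM in the dispensed reagent) in 20 mM phosphate pH 7.0 with 0.01% (detergent screen) or 0.0001% Triton X-100 was preincubated with compounds for 15 min at room temperature. Nitrocefin was then added from an 800 uM solution, and hydrolysis was followed at 480 nm.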
AMA1-RON2 inh: inhibitors of Plasmodium falciparum AMA1-RON2 interaction; actives 0.2% (n = 360,000); AID 720542; AlphaScreen AMA1-biotinylated RON2 peptide binding; Potency, µM (series often up to 58.2 µM), without a hit: top-dose activity change, negative = inhibition, actives largely listed as inhibitors;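 also: 0% = vehicle wells and -100% = peptide control; nearly all actives have a fitted effect of over 45% in size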
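AMA1 (3D7) with his tag at 25 nM final met compounds first, then biotinylated RON2 peptide at 25 nM; detection used donor plus acceptor beads, 10 µg/mL apiece, read by AlphaScreen after 30 min at room temperature.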
Pf growth 48h: inhibits P. falciparum growth in the first generation, 48 h | P. falciparum luciferase growth in erythrocytes, 48 h | Potency, µM (top dose mostly 28.7 µM), for inactives: at the highest dose activity change, negative = inhibition, most hits filed as inhibitors | actives 5.9% (n = 310,000)
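Read-out is firefly luciferase luminescence from an integrated reporter in P. falciparum, so falling signal marks reduced parasite growth. Infected erythrocytes were at 2% hematocrit and 0.1% parasitemia (final) in Albumax-supplemented RPMI 1640.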
Pf growth 96h: P. falciparum growth inhibition at 96 hour, primary screen for plastid delayed-death inhibitors; P. falciparum luciferase reporter growth, 96 h; Potency, µM (titrated, usually from 28.7 µM), inactives show at the top dose activity change, negative = inhibition, most hits filed as inhibitors; actives 6.9% (n = 320,000); AID 504834
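Readout is luminescence from an integrated firefly luciferase in P. falciparum. Red cells, 2% hematocrit and 0.05% parasitemia final, were cultured with compound through two parasite generations (96 hours) at 37 C, 5% CO2.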
AmpC inh detg: AmpC beta-lactamase inhibition with detergent present; P00811; AmpC hydrolysis of nitrocefin, absorbance 480 nm, 0.01% Triton; Potency, µM (series often up to 114 µM), for inactives: at the top dose activity change, negative = inhibition, hits mostly inhibitors; actives 0.041% (n = 370,000); AID 485294;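 also: 0% = no-compound wells and -100% = no-enzyme wells; nearly all actives have a fitted effect of over 25% in size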
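AmpC (5.3 nM in the dispensed reagent) in 20 mM phosphate pH 7.0 with 0.01% (detergent screen) or 0.0001% Triton X-100 was preincubated with compounds for 15 min at room temperature. Nitrocefin was then added from an 800 uM solution, and hydrolysis was followed at 480 nm.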
HCV inh: HCV inhibition; Potency, µM (series often up to 41.8 µM), inactives show top-dose activity change, negative = inhibition, hits mostly inhibitors; actives 3.4% (n = 340,000); Huh7.5.1 HCVcc-Cre infection, luciferase reporter, 44 h; AID 651820
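Compounds are dispensed onto cells plated 4 h earlier at 1,000 per well, with HCVcc-Cre virus (about 0.5 moi) added next. Following 44 h of culture, luminescent signal is measured for 15 sec after 15 min with substrate at room temperature.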
Numbers without * were called inactive; u = inconclusive; x = no result given; [ ] = remark or other dose. This is a sample that favours compounds with a hit; in the whole collection about 11% have one here. Calls follow the shape of the dose curve; as a rule, active = well fitted curve in the direction sought with a large enough effect; inconclusive = small, poorly fitted or top-dose-only effect, or another doubt; inactive = no such curve, though single readings can be large; an effect the other way counts as inactive or inconclusive. Unless noted, % is scaled to controls: 0 for no effect and ±100 for the full control effect; potency is read from the fitted curve at half-maximal effect.

SMILES	AmpC no deterg	AMA1-RON2 inh	Pf growth 48h	Pf growth 96h	AmpC inh detg	HCV inh
NC(=O)c1cc(S(=O)(=O)NCc2ccccc2)cs1	-6%	5%	16%	53%	-10%	-3%
CCOCCOC(=O)c1[nH]c2c(c1C)C(=O)CC(c1cc(OC)c(OC)c(OC)c1)C2 (centres undefined)	76%	12%	x	u	-16%	5µM*
CCCCC(=O)NC(c1ccccc1Cl)c1ccc2cccnc2c1O (centres undefined)	-39%	134%	2.3µM*	120%	-12%	2.2µM*
C[n+]1cc(C(=O)N2CCCCC2)ccc1/C=C/c1c[nH]c2ccccc12	-29%	-3%	u	0.41µM*	-4%	4%
CCOc1ccc(CN(C(=O)c2cc3ccccc3oc2=O)C2CCS(=O)(=O)C2)cc1 (centres undefined)	50%	-9%	-1%	13%	-10%	9%
COc1ccc(/C(C)=N\Nc2nc(-c3ccc(Cl)cc3)cc(C(F)(F)F)n2)cc1OC	-22%	9%	10µM*	u	u	u
Cc1ccc(CNC(=O)CN(C)S(=O)(=O)c2ccc(Br)s2)cc1	x	x	x	x	16%	x
CCOC(=O)c1cc(-c2ccc(OC)cc2)n(CCC(=O)NCc2ccc(OC)cc2)c1C	x	x	x	x	-1%	x
CCOc1cc(C(=O)NC(C)C2CCCO2)cc(OCC)c1OCC (centres undefined)	1%	-6%	41%[1.15 µM]	12µM*	3%	6%
CCn1c(-c2cc(C3CC3)nc3ccccc23)n[nH]c1=S	-48%	14%	u	u	-8%	-6%
CCc1cccc(NC(=O)CN2C(=O)COc3ccc(S(=O)(=O)N4CCC(C)CC4)cc32)c1	x	x	x	x	4%	x
O=C(NCCSCc1ccc(Cl)cc1Cl)c1ccc(CN2CCOCC2)cc1	150%	12%	-13%	u	-1%	11µM*
Cc1ccccc1-n1ncc2c(SCC(=O)NCc3cccs3)ncnc21	-3%	1%	-27%	5.2µM*	5%	22µM*
COc1ccc(NC(=O)[C@@H]2[C@@H]3C(=O)N(C4CCCCC4)C(=O)[C@@H]3C3c4ccccc4C=CN32)cc1 (some centres undefined)	8%	-7%	7.4µM*	15µM*	u	-10%
Cc1cccc(NC(=S)N(CCCN2CCOCC2)Cc2ccccn2)c1	4%	37%	-3%	u	-4%	20%
COC(=O)C(C)Sc1nc(NCc2ccccc2)nc(N(C)C)n1 (centres undefined)	-13%	1%	-19%	-20%	-8%	3.2µM*
COc1ccccc1CNC(=O)C(NS(=O)(=O)c1cccs1)C(C)C (centres undefined)	x	x	x	x	21%	x
Cc1cc(C)nc(/N=C(\N)Nc2ccc(OCCC(C)C)cc2)n1	-47%	0%	10µM*	u	-8%	10µM*
CCOC(=O)c1cccc(NC(=O)Cc2ccc(NC(=O)N3CCCCc4ccccc43)cc2)c1	x	x	x	x	10%	x
CC(C)CC(=O)Nc1nnc(S(=O)(=O)N(CC(C)C)c2ccccc2)s1	x	x	x	x	2%	x
CC1(C)Cc2cccc(OCC(=O)N3CCN(S(=O)(=O)c4ccccc4)CC3)c2O1	63%	-8%	u	4.7µM*	-7%	6%
COc1ccc(NS(=O)(=O)c2cccc(NC(=O)CCC(=O)c3ccc(Cl)cc3)c2)cc1	-26%	7%	-9%	u	-6%	8.9µM*
O=C(COc1ccccc1)Nc1ccccc1N1CCN(c2ccccc2)CC1	-18%	-7%	u	2.9µM*	2%	-4%
CCOc1ccc(NC(=O)CN(c2ccc(CC)cc2)S(=O)(=O)c2c(C)noc2C)cc1	x	x	x	x	7%	x
CCCOC1(NC(=O)c2ccccc2)C(C)=CC(=O)C=C1C	-5%	7%	15%	3.3µM*	u	19%

Compound activity as filed in PubChem BioAssay.
